Measurements from PubChem BioAssay (NCATS).
Results filed as inconclusive are left out. Where a call stands in place of a potency, no number is given. A number with no mark means an inactive call. Active and inactive are the calls of the source. Calls come from the whole dose curve; as a rule, active = well fitted inhibition curve with a large enough effect; inconclusive = small, poorly fitted or top-dose-only effect; inactive = flat fitted curve, though single readings scatter.

Assays:
[1] = system: HEK293; experiment: Cytotoxic Profiling of Annotated Libraries Using Quantitative High-Throughput Screening (AID 1296008); conditions: Five cell lines viability, CellTiter-Glo ATP luminescence, 48-72 h; max response: stronger effect = lower value
Procedure, shortened: (§1)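 Compounds were pin-transferred onto cells and incubated 48 or 72 hr at 37 degree Celsius, 95% humidity. CellTiter-Glo was added, plates sat 10 min at room temperature, then ATP-coupled luminescence was imaged as the viability read-out.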

[2] = system: HaCat; experiment: as above; conditions: Five cell lines viability, CellTiter-Glo ATP luminescence, 48-72 h; max response: stronger effect = lower value
Procedure, shortened: as §1

[3] = system: NIH3T3; experiment: as above; conditions: Five cell lines viability, CellTiter-Glo ATP luminescence, 48-72 h; max response: stronger effect = lower value
Procedure, shortened: as §1

[4] = system: HACAT; experiment: qHTS assay to identify novel small-molecules to repurpose for Merkel cell carcinoma treatment (AID 1296009); conditions: MCC and control cell lines, CellTiter-Glo viability, 72 h; at 44.8 µM (top of the series) unless noted
Procedure, shortened: (§2)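 qHTS format: cells treated with library compounds in DMSO across 8 (NPC) or 11 (MIPE) concentrations. Readout after 72 hr at 37 degree celsius was CellTiter-Glo luminescence.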

[5] = system: MCC-13; experiment: as above; conditions: MCC and control cell lines, CellTiter-Glo viability, 72 h; series mostly up to 46 µM
Procedure, shortened: as §2

[6] = system: MCC-26; experiment: as above; conditions: MCC and control cell lines, CellTiter-Glo viability, 72 h; series mostly up to 46 µM
Procedure, shortened: as §2

[7] = system: KB-3-1; experiment: Cytotoxic Profiling of Annotated Libraries Using Quantitative High-Throughput Screening (AID 1296008); conditions: Five cell lines viability, CellTiter-Glo ATP luminescence, 48-72 h; max response: stronger effect = lower value
Procedure, shortened: as §1

[8] = system: HEK293T; experiment: qHTS assay to identify novel small-molecules to repurpose for Merkel cell carcinoma treatment (AID 1296009); conditions: MCC and control cell lines, CellTiter-Glo viability, 72 h; at 44.8 µM (top of the series) unless noted
Procedure, shortened: as §2

[9] = system: CRL-7250; experiment: Cytotoxic Profiling of Annotated Libraries Using Quantitative High-Throughput Screening (AID 1296008); conditions: Five cell lines viability, CellTiter-Glo ATP luminescence, 48-72 h; max response: stronger effect = lower value
Procedure, shortened: as §1
Note: nearly all actives have a fitted effect of over 60% in size.
Potency is the fitted concentration of half-maximal effect.

CCOC(=O)c1cc(=O)c2c(OCC(COc3cccc4oc(C(=O)OCC)cc(=O)c34)OC(=O)[C@@H](N)CCCCN)cccc2o1
max response [1]: 4.3% | outcome [2]: inactive | outcome [3]: inactive | outcome [4]: inactive | Potency [5]: inactive | Potency [6]: inactive

CC(=O)Nc1ccn(C2COC(COC(=O)c3ccccc3)O2)c(=O)n1 (centres undefined)
Potency [1]: 18.8 µM (active) | outcome [7]: inactive | Potency [5]: inactive | Potency [6]: inactive

COc1cc2c(cc1OC)CN(C(=O)[C@H](C)N[C@@H](CCc1ccccc1)C(=O)O)[C@H](C(=O)O)C2
outcome [1]: inactive | max response [2]: 0.663% | max response [3]: -7.08% | outcome [8]: inactive | Potency [5]: inactive

O=C1NCCN1CCN1CCC(c2cn(-c3ccc(F)cc3)c3ccc(Cl)cc23)CC1
Potency [1]: 6.68 µM (active) | Potency [6]: 21.1 µM (active)

CCCCNc1ccc(C(=O)OCCN(CC)CC)cc1
max response [9]: -6.06% | max response [2]: -28.3% | Potency [5]: inactive | Potency [6]: inactive

CC(=O)O[C@@H]1C(=O)O[C@@H]2[C@H]1OC(=O)[C@@H]2OC(C)=O
max response [1]: -3.32% | outcome [7]: inactive | Potency [5]: inactive | Potency [6]: inactive

O=C1Nc2cc(Cl)ccc2Oc2ccccc21
outcome [1]: inactive | outcome [2]: inactive | max response [3]: -1.14% | outcome [4]: inactive | outcome [8]: inactive | Potency [5]: inactive | Potency [6]: inactive

NC(=O)C1(N2CCCCC2)CCN(CCCN2c3ccccc3CCc3ccc(Cl)cc32)CC1
Potency [1]: 10.6 µM (active)

COc1ccc([C@@H]2Sc3ccccc3NC(=O)[C@@H]2O)cc1
max response [9]: -22.1% | Potency [6]: inactive

CC(C)=CCC/C(C)=C/CC/C(C)=C/C(=O)OCC(=O)[C@@]1(O)CC[C@H]2[C@@H]3CCC4=CC(=O)C=C[C@]4(C)[C@H]3[C@@H](O)C[C@@]21C
Potency [1]: 10.6 µM (active) | Potency [5]: inactive | Potency [6]: inactive

CCCC(=O)c1cc(O)c(O)cc1O
max response [9]: -22.6% | max response [2]: -3.56% | Potency [5]: inactive

Oc1cccc2[nH]ccc12
max response [1]: 2.46% | max response [2]: -5.11% | max response [3]: -6.12% | Potency [5]: inactive | Potency [6]: inactive

O=C(Nc1ccc(Cl)cc1)Nc1ccc(Cl)c(C(F)(F)F)c1
max response [1]: -107%

O=C(c1cc(O)c(O)c(O)c1)c1ccc(O)c(O)c1O
max response [9]: -19.4% | max response [2]: -2.77% | Potency [5]: inactive | Potency [6]: inactive

CC(C)(C)c1ccc(O)c(O)c1
Potency [1]: 12.2 µM (active) | max response [7]: -6.07%

OCc1c[nH]c2ccccc12
Potency [1]: 21.7 µM (active) | max response [7]: -7.74% | Potency [5]: inactive | Potency [6]: inactive

Cc1ncc([N+](=O)[O-])n1C
outcome [1]: inactive | max response [3]: -19.7% | outcome [8]: inactive | Potency [5]: inactive | Potency [6]: inactive

COc1ccc2nc(SCc3ncc(C)c(OC)c3C)[nH]c2c1
max response [1]: -3.1% | outcome [2]: inactive | outcome [3]: inactive | outcome [4]: inactive | Potency [5]: inactive | Potency [6]: inactive

OC1(c2ccc(Cl)c(C(F)(F)F)c2)CCN(CCCC(c2ccc(F)cc2)c2ccc(F)cc2)CC1
Potency [1]: 8.41 µM (active) | Potency [7]: 23.1 µM (active) | Potency [5]: 18.8 µM (active)

CC(C)=CCNc1ncnc2c1ncn2[C@@H]1O[C@H](CO)[C@@H](O)[C@H]1O
Potency [9]: 1.5 µM (active) | Potency [3]: 7.5 µM (active) | Potency [5]: 8.41 µM (active)

Cc1c(C)c2c(c(C)c1OC(=O)CCC(=O)OCCO)CC[C@@](C)(CCC[C@H](C)CCC[C@H](C)CCCC(C)C)O2
max response [9]: -109% | max response [7]: -31.1% | max response [3]: -19.3% | Potency [5]: inactive | Potency [6]: inactive

CC[C@@H]([C@H](C)O)n1ncn(-c2ccc(N3CCN(c4ccc(OC[C@@H]5CO[C@@](Cn6cncn6)(c6ccc(F)cc6F)C5)cc4)CC3)cc2)c1=O
Potency [1]: 7.5 µM (active) | max response [2]: -3.01% | Potency [5]: inactive | Potency [6]: inactive

OCCOCCN1CCN(C(c2ccccc2)c2ccc(Cl)cc2)CC1 (centres undefined)
max response [1]: -4.98% | max response [2]: -23.3% | max response [7]: 15.7% | outcome [3]: inactive | Potency [5]: inactive | Potency [6]: inactive
